# Assay outcomes as filed in PubChem.
# TRHR PAM: qHTS for Small Molecule Agonists and Allosteric Enhancers of Human TRH Receptor: Primary Screen for Enhancers. Thyrotropin-releasing hormone receptor (Homo sapiens), P34981. TRHR cells, fluo-8 calcium fluorescence, EC20 TRH enhancement. enhancement, % at 2 µM. actives 0.66% (n = 360,000). AID 493056, 2011; in the data active = enhancement above about 30%; note: 0% is about no effect
#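 Enhancer read-out: after compound pinning and an initial kinetic agonist-mode read, an EC20 of TRH (10 nM final) was injected and fluo-8 calcium signal (Ex 480/Em 530) followed at 1 s/cycle for 100 cycles in TRHR-expressing cells.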
# D1 agonist: Allosteric Agonists of the Human D1 Dopamine Receptor: qHTS; D(1A) dopamine receptor (Homo sapiens), P21728; activation, % at 2 µM; HEK293 T-REx D1 cells, calcium flux, agonist mode; actives 1% (n = 360,000); note: 0% is about no effect
# Target sequence (P21728 whole entry, looked up): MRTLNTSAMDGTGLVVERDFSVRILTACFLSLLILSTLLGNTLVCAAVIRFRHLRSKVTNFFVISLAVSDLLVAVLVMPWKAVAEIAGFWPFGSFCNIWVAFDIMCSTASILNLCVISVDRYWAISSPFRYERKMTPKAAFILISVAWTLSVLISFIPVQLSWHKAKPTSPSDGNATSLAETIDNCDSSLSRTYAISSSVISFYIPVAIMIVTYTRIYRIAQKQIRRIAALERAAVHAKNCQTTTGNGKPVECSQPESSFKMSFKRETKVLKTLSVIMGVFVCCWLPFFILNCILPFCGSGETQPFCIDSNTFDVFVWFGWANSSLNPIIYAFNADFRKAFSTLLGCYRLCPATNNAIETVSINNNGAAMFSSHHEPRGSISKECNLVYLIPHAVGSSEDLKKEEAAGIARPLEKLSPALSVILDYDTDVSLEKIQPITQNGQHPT
#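 Tetracycline-induced HEK293 TREx D1 cells, force-coupled to calcium signalling, were dye-loaded with a no-wash calcium kit. Compound was pin-added after a 10 s baseline. Fluorescence was read kinetically at 1 cycle/s for 180 s, with calcium rises flagged as agonism.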
# TRHR ag: qHTS for Small Molecule Agonists and Allosteric Enhancers of Human TRH Receptor: Primary Screen for Agonists. Thyrotropin-releasing hormone receptor (Homo sapiens), P34981. TRHR cells, calcium flux fluo-8, FDSS agonist mode. activation, % at 2 µM. actives 0.18% (n = 360,000); note: 0% is about no effect
#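 Agonist-mode FDSS calcium read (Ex 480/Em 530, 1 s cycles) in 1536-well TRHR cells with fluo-8 dye, after 10-cycle baseline and 23 nL compound addition; TRH at EC20 (10 nM final) added afterwards for the enhancer phase.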
# D1 PAM: Potentiators of Human D1 Dopamine Receptor: qHTS; potentiation, % at 10 µM; D(1A) dopamine receptor (Homo sapiens), P21728; AID 504651, 2011; actives 0.036% (n = 360,000); HEK293 TREx D1 cells, calcium flux, dopamine EC20 potentiation; in the data active = potentiation above about 30%; note: 0% is about no effect
# D1 antag: Antagonist of Human D 1 Dopamine Receptor: qHTS. HEK293 TREx D1 cells, calcium flux, dopamine EC80; hits give low values. actives 3.2% (n = 360,000). activity change, negative = inhibition, % at 10 µM; in the data active = activity change below about -30%; note: % is set by controls: 0 for no effect and ±100 for the full control effect
#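 Tetracycline-induced HEK293 T-REx cells with force-coupled D1 receptor were loaded with a no-wash calcium dye. Compound was added after a 10 s baseline and read kinetically for 180 s; EC80 dopamine was then added and calcium flux followed another 180 s.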
# Numbers without * were called inactive; / = not tested or not shown; ! = not active in a repeat. Compounds with a hit are over-represented: about 4.7% of the library has one in this group of screens. Cut-off read from the data, not from the text of the source, unless noted: active = activation above about 30%; inactive = the rest.
SMILES,TRHR PAM,D1 agonist,TRHR ag,D1 PAM,D1 antag
Cc1ccc(S(=O)c2ccc(NC(=O)C3CC3)cc2C#N)cc1 (centres undefined),0,25,1,-9,-31*
COc1ccc(-n2c(SCC(=O)NCc3ccco3)nc3sc4c(c3c2=O)CCN(C)C4)cc1,-5,2,0,3,-16
O=C(CCCN1C(=O)/C(=C\c2cccs2)SC1=S)Nc1ccccn1,-16,1,-1,0,-23
CCc1cccc(NC(=O)CCNS(=O)(=O)c2ccc3c(c2)CCN3C(C)=O)c1,-2,8,0,3,7
Cc1ccnc(NC(=O)COC(=O)C23CC4CC(CC(C4)C2)C3)n1,2,5,1,-3,-13
Cc1cccc(N2CCN(S(=O)(=O)c3nnc(NC(=O)c4ccc(Cl)cc4)s3)CC2)c1,9,1,0,-2,-21
Cc1cc(C)cc(-n2c(SCC(=O)N3CCc4ccccc43)nc3c([nH]c4ccccc43)c2=O)c1,-5,1,0,-2,-4
CCC(C)(C)NC(=O)C(c1ccc(C)cc1)N(Cc1cccnc1)C(=O)c1csnn1 (centres undefined),4,-1,0,-25,-63*
COc1cccc(NC(=S)N2CCCN(Cc3ccc(F)cc3)C2)c1,1,12,0,-12,-41*
Cc1ccc(C)c(S(=O)(=O)N2CCC3(CC2)OCCO3)c1,1,36*,0,-3,10
Cc1oc2ncn(CC(C)C)c(=O)c2c1C(=O)NCCCN1CCCCC1C (centres undefined),17,1,1,-4,-2
OC(CNCCc1ccc(Cl)cc1)COc1ccc2ccccc2c1 (centres undefined),-2,33*,1,-1,7
CCOc1ccc(-c2cc(C(=O)NCc3ccccc3Cl)c3ccccc3n2)cc1,-4,-2,1,-2,-36*
CN1CCN(c2nc(-c3ccco3)cc(C(F)(F)F)n2)CC1,-1,-1,0,-5,-68*
CCc1cccc(NC(=O)CCS(=O)(=O)c2ccc(C)cc2)c1,20,-1,-1,-4,4
CCOc1cc(-c2ccc(OC(=O)c3ccccc3)c(OC)c2)cc(=O)c2c(C)oc(C)c12,-3,4,1,0,3
CCN(c1ccccc1)S(=O)(=O)c1cc(C(=O)Nc2ccc(Br)cc2)ccc1F,-8,7,1,-3,-37*!
CC(=O)c1ccc(N2CCN(S(=O)(=O)c3ccc4[nH]c5c(c4c3)CCCC5)CC2)cc1,4,-1,0,0,-26
CC1=C(C(=O)Nc2ccc(C)cc2Cl)C2(CCCCC2)OC1=O,7,8,0,-3,14
O=C(COC(=O)c1cccc(O)c1)NC(=O)Cc1ccccc1,4,33*,5,-5,-2
CC1(C)CC(=O)c2sc(NS(=O)(=O)c3ccc([N+](=O)[O-])cc3)nc2C1,6,-1,1,-6,0
O=C(Cc1noc2ccccc12)Nc1ccccn1,-1,0,0,-5,8
Cc1cc2c(s1)c1cnn(Cc3c(F)ccc(F)c3F)c(=O)c1n2C,-2,0,1,-3,4
CC(=O)c1cccc(Nc2cc(C)nc3ccc(C)cc23)c1,-1,-1,0,-20,-40*
Cc1[nH]c2ccccc2c1C(=O)CN1C(=O)NC(C)(c2ccc(Cl)cc2Cl)C1=O (centres undefined),4,37*,5,2,4
SMILES,TRHR PAM,D1 agonist,TRHR ag,D1 PAM,D1 antag
COc1cccc(NC(=O)CN2C=NS(=O)(=O)c3ccccc32)c1,-5,1,0,1,0
COc1ccc(C(=O)O)cc1S(=O)(=O)Nc1cccc(C)c1,-6,1,1,4,12
CCOc1cc(C)c(C(C)C)cc1S(=O)(=O)N1CC(C)OC(C)C1 (centres undefined),-2,2,0,-1,3
Cc1ccc(-c2nc3sc4c(N)ncnc4c3c3c2CCCC3)cc1,7,3,0,-21,-61*
O=C(COc1ccccc1-c1nc(-c2ccccc2)no1)Nc1ccccc1[N+](=O)[O-],41*,0,-1,-1,0
CCOCCCNC(=O)C1CCN(c2cc(C)nc3c(-c4ccc(Cl)cc4)c(C)nn23)CC1,2,1,0,-4,5
COc1ccccc1C(CNC(=O)CNC(=O)c1ccccc1Cl)N1CCCC1 (centres undefined),2,3,2,-2,-45*
COc1cccc(CNS(=O)(=O)c2ccc(N3CCCCS3(=O)=O)cc2)c1,-6,16,0,0,-22
COc1cc(OC)cc(C(=O)Nc2cc(-c3nc4cccnc4s3)ccc2C)c1,-5,2,0,6,13
CCc1cccc(-n2nnc(-c3nc(-c4ccccc4Cl)no3)c2N)c1,9,2,-1,0,-6
Cc1cc(C(=S)N2CCOCC2)c(C)n1-c1ccc(Cl)cc1,5,5,1,-3,-31*
O=S(=O)(Nc1ccc(-c2csc(-c3ccccc3)n2)cc1)c1ccc(F)cc1,-4,6,0,-1,-7
Cc1cc(NC(=O)c2ccc([N+](=O)[O-])cc2Cl)ccc1NC(=O)c1ccco1,-2,2,0,-8,7
Cc1ccc2c(c1)[nH]c1c(N3CCN(Cc4ccccc4)CC3)ncnc12,18,-1,0,-1,-17
O=C(CCS(=O)(=O)c1nc(-c2ccc3c(c2)OCO3)cc(C(F)(F)F)n1)Nc1ccc(Br)cc1,-3,3,0,3,-13
Cc1ccc(-c2cn3c(=O)cc(C)[nH]c3n2)cc1,0,1,0,-1,-40*
CCc1nc2c(c(=O)c3ccccc3n2C)c(=O)n1C1CCCCCC1,-10,195*,39*,-2,-28
Cc1c(C(=O)OC2CCCC2)[nH]c2c1C(=O)CC(c1ccc(C(C)(C)C)cc1)C2 (centres undefined),1,3,0,2,-31*
Cc1ccc(CS(=O)(=O)CCC(=O)NCCc2ccccc2)cc1,-3,0,-1,1,-14
Cc1c(-c2nc(-c3ccc4c(c3)[nH]c(=O)n4C)no2)cccc1[N+](=O)[O-],1,1,0,-5,2
COc1cccc(OCCNCc2ccccc2)c1,2,4,0,34*,-18
O=C(Nc1ccc(S(=O)(=O)N2CCCCCC2)cc1)c1cc(=O)c2ccccc2o1,9,0,0,2,11
CCOC(=O)c1cccc(NC(=O)CCn2nc(C)c(S(=O)(=O)N3CCCCC3)c2C)c1,-6,4,0,-7,-4
